Laboratory results reported in PubChem BioAssay (NCI).
About 79,000 compounds went through this panel and 15% of them were active in at least one assay; those are over-represented in the sample as a whole. Rule as the data show it: active = growth inhibition above about 70%; inactive = the rest.

Legend:
[1] = NCI Yeast Anticancer Drug Screen. Data for the rad50 strain (AID 155);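 also: 0% = growth of vehicle-only cultures of the same strain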; conditions: S. cerevisiae rad50 strain growth inhibition; at 50.0 µM; hits give high values
Procedure, shortened: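 Yeast carrying a defined DNA repair defect were exposed to test compounds, and growth was compared with vehicle-treated controls to give percent inhibition.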

[2] = NCI Yeast Anticancer Drug Screen. Data for the mec2-1 strain (AID 157); conditions: S. cerevisiae mec2-1 strain, at 50.0 µM, hits give high values
Procedure, shortened: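 Cells of the genetically defined mec2-1 yeast strain are incubated with test compound. Inhibition of growth is calculated against vehicle-treated controls.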

[3] = NCI Yeast Anticancer Drug Screen. Data for the sgs1 mgt1 strain (AID 161);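 also: 0% = growth of cultures given vehicle only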; conditions: S. cerevisiae sgs1 mgt1 strain, at 50.0 µM, hits give high values
Procedure, shortened: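 Read-out: growth inhibition vs vehicle controls. Cells: mutant yeast strain deficient in DNA damage repair.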

[4] = NCI Yeast Anticancer Drug Screen. Data for the cln2 rad14 strain (AID 165);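 also: 0% = growth equal to vehicle treated cultures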; conditions: S. cerevisiae cln2 rad14 strain, at 50.0 µM, hits give high values
Procedure, shortened: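 The screen exposed genetically defined yeast (cln2 rad14) to test compounds and scored growth inhibition relative to vehicle-treated controls.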

[5] = NCI Yeast Anticancer Drug Screen. Data for the bub3 strain (AID 167); conditions: S. cerevisiae bub3 mutant strain, at 50.0 µM, hits give high values
Procedure, shortened: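 Compounds were applied to a genetically altered yeast strain carrying a cell-cycle control defect. Growth inhibition was scored against vehicle-treated controls.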

[6] = NCI Yeast Anticancer Drug Screen. Data for the mlh1 rad18 strain (AID 175); conditions: S. cerevisiae mlh1 rad18 strain growth inhibition; at 50.0 µM; hits give high values
Procedure, shortened: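 Compound-treated yeast growth, normalised to vehicle controls. Strain bears defined DNA repair mutations.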

Measured: growth inhibition

COCCO[Si](OCCOC)(OCCOC)OCCOC
inactive: [1] 4.3% | [2] -10.2% | [3] -1.25% | [4] 11.9% | [5] 7.4% | [6] 10.2%

CC(=O)O/C(=C\C(=O)[C@H]1CC[C@H]2[C@@H]3CC[C@@H]4C[C@H](OC(C)=O)CC[C@]4(C)[C@H]3C(=O)C[C@]12C)C(F)(F)F
inactive: [1] -16.1% | [2] 23.6% | [3] 5.25% | [4] 18.8% | [5] 8.85% | [6] -13.6%

COC(C)C(NC(=O)C1CCCN1C)C1OC(SCCOC(=O)c2ccccc2O)C(O)C(O)C1O (stereo not given)
inactive: [1] 8.3% | [2] 6.3% | [3] -13.6% | [4] 13.4% | [5] 3.45% | [6] 31.6%

Nc1nc(Nc2ccccc2)nc(SCc2ccccc2)n1
inactive: [1] 9.7% | [2] 5.45% | [3] -5.5% | [4] -33.5% | [5] 0.15% | [6] 13.7%

NC(=O)c1ccccc1[N+](=O)[O-]
inactive: [1] 3.75% | [2] -7% | [3] -16.4% | [4] 6.4% | [5] -16.1% | [6] -6.5%

CC(=O)/C(=N\N=C(N)N)c1ccccc1
inactive: [1] -25.4% | [2] -28.8% | [3] -19.6% | [4] 19.8% | [5] 18.1% | [6] 4.5%

COC1(CCO)CC=CCC1(CCO)OC (stereo not given)
inactive: [1] -2.45% | [2] -20.4% | [3] -19.3% | [4] 13.3% | [5] -19.4% | [6] -7.9%

C#C/C=C/CC(OC(C)=O)C1C/C=C\CC(Br)C(CC)O1 (stereo not given)
inactive: [1] 31.1% | [2] 16.5% | [3] 46% | [4] 36.1% | [5] 49% | [6] 45.3%

CC(C)(C)OC(=O)CC(NC(=O)OC(C)(C)C)C(=O)N[C@@H]1CCCC[C@H]1C(=O)OCc1ccccc1 (stereo not given in full)
inactive: [1] 8.3% | [2] 15.2% | [3] 9.55% | [4] 8.35% | [5] 14.7% | [6] 23.1%

CC(=O)OC(C)C(C)Br (stereo not given)
inactive: [1] 9.75% | [2] 4.4% | [3] -9.35% | [4] -25.1% | [5] -13% | [6] 4.9%

O=C(O)C(O)c1c[nH]c2ccccc12 (stereo not given)
inactive: [1] -4.85% | [2] -2.3% | [3] -26.6% | [4] -1.25% | [5] -11.4% | [6] -29.3%

CC(=O)c1ccccc1
inactive: [1] 1.4% | [2] -12.9% | [3] -16.1% | [4] -5.7% | [5] -18.2% | [6] -23.8%

O=C(C[n+]1ccncc1)c1cccc([N+](=O)[O-])c1
inactive: [1] 0.5% | [2] -1.95% | [3] 9.15% | [4] 8.35% | [5] 7.65% | [6] 27.4%

COC(=O)C1CC2(C(=O)OC)CC(C(=O)OC)(CC(C(=O)OC)C2=O)C1=O (stereo not given)
inactive: [1] 9.55% | [2] -0.15% | [3] 14.1% | [4] 11.9% | [5] 18.5% | [6] 3.55%

NC(C(=O)O)C(F)(F)C(=O)O (stereo not given)
inactive: [1] 2.45% | [2] -18.7% | [3] -2.7% | [4] -33.1% | [5] -7.3% | [6] -1.15%

c1ccc(CNCCNCc2ccccn2)nc1
inactive: [1] 25.4% | [2] 7.45% | [3] 16.1% | [4] -61.1% | [5] -1.15% | [6] 16.8%

COC(=O)c1ccccc1N(C(=O)c1ccccc1)c1ccccc1C
inactive: [1] -16.1% | [2] -13.3% | [3] -18.9% | [4] 10.4% | [5] -11.3% | [6] -55%

CCCC(=O)/C=C\c1ccccc1
inactive: [1] 21.6% | [2] -3.7% | [3] 6.55% | [4] -61.9% | [5] 3.2% | [6] -10.7%

C/C(CC1CC=CCC1)=N\NC(N)=O (stereo not given)
inactive: [1] -16.1% | [2] -4.7% | [3] -2.6% | [4] -20.5% | [5] -3.8% | [6] 30.8%

CNc1ccc2c(c1)C(=O)c1ccccc1-2
inactive: [1] 11.1% | [2] 14.4% | [3] -5.55% | [4] 19.9% | [5] 1.35% | [6] -11.4%

CCCCN(CCCC)CC(C)O (stereo not given)
inactive: [1] -21.8% | [2] -35.8% | [3] -22.4% | [4] 16.9% | [5] -12.9% | [6] -18.6%

CC1=NN(C(=O)c2cccnc2)C(=O)C1N=Nc1ccc(S(=O)(=O)N=C(N)N)cc1 (stereo not given)
inactive: [1] 4.8% | [2] -14.6% | [3] -12.4% | [4] -6.5% | [5] 0% | [6] -21.9%

COc1ccc(/C=C2\NC(=O)NC2=O)cc1Br
inactive: [1] 11.8% | [2] 10.4% | [3] 2.65% | [4] 7% | [5] 9.1% | [6] 8.5%

C/C(=N\NC(N)=S)C(CN(CC(C)C)CC(C)C)C(=O)Nc1ccc(C)cc1C (stereo not given)
inactive: [1] -18.7% | [2] 6.4% | [3] -7.15% | [4] 16% | [5] -1.15% | [6] -2.75%

CC(C)C(NC(=O)C(Cc1ccccc1)NC(=O)[C@H]1CCC[C@H]1NC(=O)C(Cc1ccc(OC(C)(C)C)cc1)NC(=O)OC(C)(C)C)C(N)=O (stereo not given in full)
inactive: [1] -11.2% | [2] -6.7% | [3] -15.8% | [4] 18.7% | [5] -7.65% | [6] -0.2%

CCOC(=O)Nc1cc([N+](C)(C)C)ccc1OCCOc1ccc([N+](C)(C)C)cc1
inactive: [1] -0.4% | [2] 5.35% | [3] -8.4% | [4] -8.8% | [5] -1.65% | [6] 28.6%

CC(=O)Oc1cccc2c1C(=O)C1CC(O)C3(C=O)OC(C)(C)OC2(C)C13 (stereo not given)
inactive: [1] 8.45% | [2] -2.6% | [3] 5.95% | [4] 4.7% | [5] -3.45% | [6] 3.6%

CCCOCN1COCN=C1NC#N
inactive: [1] 28.8% | [2] 12.3% | [3] -4.7% | [4] -0.05% | [5] 5.65% | [6] 5.75%

CC1=CC(=O)C2CC1C2(C)C (stereo not given)
inactive: [1] 6.55% | [2] -0.5% | [3] 0.5% | [4] 4.75% | [5] 4.6% | [6] -5.2%

O=C(Nc1ccc(Cl)cc1)Nc1nnc2nc(C3(c4nc5nnc(NC(=O)Nc6ccc(Cl)cc6)n5[nH]c4=O)Cc4ccccc4C3=O)c(=O)[nH]n12
inactive: [1] 29.5% | [2] -1.6% | [3] 8.3% | [4] 12.9% | [5] 8.75% | [6] 2.3%

CC(=O)C1(c2ccccc2)C(C)(C)C(C)(C)C(=O)C(C)(C)C1(C)C
inactive: [1] 19.4% | [2] 7.55% | [3] 15.4% | [4] 16.9% | [5] 12.9% | [6] 21.6%

CC(C)c1ccc2c(c1)CCC1C(C)(C)[C@@H](O)CC[C@]21C (stereo not given in full)
inactive: [1] -15.3% | [2] -40.1% | [3] -23.2% | [4] 19.4% | [5] -32.6% | [6] -22.3%

CCOC(=O)/C=C1\NC(=O)N(CCCCCCN2C(=O)N/C(=C\C(=O)OCC)C2=O)C1=O
inactive: [1] 44.7% | [2] 13.3% | [3] 39.2% | [4] 7.95% | [5] -1.95% | [6] 29.9%

CC(NC(=O)Nc1ccccc1Cl)c1ccccc1 (stereo not given)
inactive: [1] -2.05% | [2] 17.6% | [3] 1.5% | [4] -10.8% | [5] 34% | [6] 11.1%

CCOC1(C)OC2OC(COC(C)=O)C(OC(C)=O)C(OC(N)=O)C2O1 (stereo not given)
inactive: [1] -11.8% | [2] 0.05% | [3] -5.75% | [4] -34% | [5] -1.15% | [6] 15.2%

Cn1c(CC(O)c2nc3ccccc3n2C)nc2ccccc21 (stereo not given)
inactive: [1] -18.7% | [2] -18.6% | [3] -10.2% | [4] -8.75% | [5] -23.8% | [6] -33.5%

C=Nc1ccc(C)cc1
inactive: [1] 6.7% | [2] -14.8% | [3] -12% | [4] -15.7% | [5] -2.7% | [6] -18.4%

CCOC(=O)NC(=O)c1cn(CCCOC(=O)CCCCCCCCC(=O)OCCCn2cc(C(=O)NC(=O)OCC)c(=O)n(C)c2=O)c(=O)n(C)c1=O
inactive: [1] -16.4% | [2] -25.1% | [3] -25.2% | [4] 6% | [5] 4.3% | [6] -23.7%

CCOC(=O)/C(=C(/C)N=Cc1ccccc1[N+](=O)[O-])C(NN=O)c1ccccc1[N+](=O)[O-] (stereo not given)
inactive: [1] 11.9% | [2] 4.85% | [3] -9.55% | [4] 8.5% | [5] -5% | [6] 17.8%

CC(=O)CC(=O)N1CCCC(C)C1 (stereo not given)
inactive: [1] -2.85% | [2] -40.8% | [3] -38.5% | [4] 9.1% | [5] -10.9% | [6] 1.3%
